The results in this text go back to PubChem BioAssay AID1159614 (National Center for Advancing Translational Sciences (NCATS), 2016).

The whole screen tested about 45,000 compounds, of which about 65 (0.1%) were called active. What follows is part of a selection rich in actives, with near analogues and random picks from the rest. Unmarked numbers belong to inactive results. The call rests on the fitted dose curve; in most records, active means well fitted activation curve with a large enough effect; inconclusive means small, poorly fitted or top-dose-only effect; inactive means no such curve, though single readings can be large or run the other way.

Sequence of Galactocerebrosidase (Homo sapiens) (P54803 whole entry G286D): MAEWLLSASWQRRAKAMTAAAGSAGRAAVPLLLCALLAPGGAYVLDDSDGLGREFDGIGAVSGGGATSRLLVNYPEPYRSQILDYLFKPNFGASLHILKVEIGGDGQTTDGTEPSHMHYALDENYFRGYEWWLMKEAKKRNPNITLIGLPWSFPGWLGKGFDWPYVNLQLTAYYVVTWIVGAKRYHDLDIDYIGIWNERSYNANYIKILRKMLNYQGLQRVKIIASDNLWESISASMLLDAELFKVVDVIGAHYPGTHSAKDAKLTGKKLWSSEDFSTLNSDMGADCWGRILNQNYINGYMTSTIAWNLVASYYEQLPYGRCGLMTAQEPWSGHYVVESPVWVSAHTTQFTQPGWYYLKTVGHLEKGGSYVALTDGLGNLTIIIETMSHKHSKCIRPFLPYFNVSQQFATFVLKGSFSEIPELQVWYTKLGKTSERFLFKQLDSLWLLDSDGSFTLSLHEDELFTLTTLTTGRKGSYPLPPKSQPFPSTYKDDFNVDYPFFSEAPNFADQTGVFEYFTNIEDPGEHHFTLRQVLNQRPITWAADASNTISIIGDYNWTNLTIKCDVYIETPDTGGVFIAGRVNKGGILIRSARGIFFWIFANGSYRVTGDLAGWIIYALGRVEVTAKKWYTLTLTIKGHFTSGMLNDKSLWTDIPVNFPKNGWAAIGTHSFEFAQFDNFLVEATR

The test deals with Galactocerebrosidase (Homo sapiens) (UniProt P54803). The experiment in a line: A Novel Cell-Based Assay to Identify Small Molecules for B -Galactocerebrosidase. Further: 0% is about no effect; nearly all actives have a fitted effect of over 65% in size. Particulars: 145M-Twi-hGALC-G270D cells (Twitcher mouse brain line with human GALC G270D), HMU-beta-Gal fluorescence, 48 h; series mostly up to 57.5 µM; activation: at the top concentration. The text has this:
Lysosomal storage diseases (LSDs) are caused by genetic mutations in genes encoding proteins important for normal lysosomal function. Globoid cell leukodystrophy (GLD), mostly known as Krabbe disease, is a prototype of the neurological LSDs caused by deficiency of beta-galactocerebrosidase (GALC). In brain specimens of GLD patients, psychosine levels are substantially elevated. At elevated concentrations, psychosine becomes cytotoxic to neuronal cells, particularly to oligodendrocytes (OLG), neural cells responsible for myelin formation. Therefore, the biochemical disturbances in GLD are manifested by different degrees of brain demyelination resulting in a broad spectrum of neurological manifestations. Most of the FDA-approved therapies are based on enzyme replacement therapeutic (ERT) agents, which treat non-neurological symptoms of Gaucher disease, Fabry disease, few mucopolysaccharidoses and Pompe disease. Unfortunately, in GLD, a primarily neurological LSD, ERT agents, as large molecular weight molecules unable to cross the blood-brain barrier, which makes this an inefficacious therapeutic approach. In GLD, increasing the residual GALC activity just above the critical threshold (~10% of wild type enzymatic activity), the cytotoxic levels of psychosine will be reduced, avoiding the OLGs apoptosis and the subsequent demyelination process. This will translate in disease stabilization and amelioration of GLD patient symptoms.
A cell-based assay in 1,536-well plate format was developed to implement a quantitative high-throughput screening (qHTS) assay using GLD-disease relevant cells to identify small molecules that produce enhancements of the residual enzymatic activity levels of mutants GALC found and prevalent in GLD patients. Compounds that are active may therefore have some therapeutic application for GLD. After the treatment of live cells for a determined period, using a fluorescent GALC specific substrate, the mutant residual GALC activity is measured. This cell-based qTHS assay was used to screen part of the MLPCN library for small molecule able to increase the mutant GALC enzymatic activity. In this assay, increased fluorescent signal corresponds to enhanced levels of mutant GALC residual enzymatic activity. Activation is the desired outcome for this assay.
NIH Chemical Genomics Center [NCGC]
NIH Molecular Libraries Probe Centers Network [MLPCN]
Assay Submitter (PI): Gustavo Maegawa MD,PhD, University of Florida, Gainesville, FL
2)#Two cell lines were established for the assay: 145M-Twi-hGALC-G270D (brain-derived Twitcher cell line stably expressing human GALC-G270D) and 145M-Twi-hGALC-WT (same 145M-Twi stably expressing human GALC wild type). The Twitcher is the murine C57B/6 model for GLD with naturally occurring homozygous nonsense GALC mutation. The 145M-Twi cell line was established at Maegawa lab (Ribbens J et al 2014).
a.#Media: DMEM/F12 (1:1) with 10% fetal bovine-serum (FBS) with penicillin/streptomycin (PS-1X - 100 I.U./mL of penicillin+100 ug/mL of streptomycin).
b.#The 6-Hexadecanoylamino-4-methylumbelliferyl-b-D-galactoside (HMU-B-gal) substrate was prepared as per Wiederschain et al 1992. Using 20-mL borosilicate tubes, 2.20 mg of HMU-b-Gal was added in each tube to prepare substrate-film with a final air-nitrogen stream evaporation to remove all diluent solvents.
c.#The HMUb-Gal substrate buffer consists of 0.2 M Na2HPO4 (sodium phosphate dibasic)/ 0.1 M Citric Acid with the pH adjusted to 5.2 using HCl. Sodium Azide at 0.02% and Sodium Taurocholate (NaTC) at 1 mg/mL were added to this substrate buffer.
d.#The HMU-b-Gal stopping buffer consist of 0.5 M NaHCO3 (sodium bicarbonate) /0.5 M Na2CO3 (sodium carbonate). […] Triton X-100 at 0.25% was added.
4)#Preparation of HMU-b-Gal substrate tubes
Adding 18.6 mL of the HMUb-Gal substrate buffer to each 20-mL tube (2.20 mg of HMU-b-Gal) will reach a concentration of 0.2 mM. Vortex well the tube until the solution is fully homogenized (clear cloudy solution). […]
For the molecule `CCOC(=O)c1c(-c2ccc(OC)cc2)oc2ccc(OCc3ccc(C(=O)OC)cc3)cc12`, the “activation” value is -11.1%.

Regarding `CCOC(=O)c1nnn(CC(=O)NC(=O)Nc2ccccc2F)c1C(=O)OCC`, the “activation” value is -12.9%.

For the molecule `CCOc1ccc(CCNC(=O)CN(c2ccc(C)cc2)S(=O)(=O)N(C)C)cc1OCC`, the “activation” value is -3.15%.

As to `Cc1cccc(OCCSc2nc3ccc(NC(=O)COc4ccccc4C)cc3s2)c1`, the “activation” value was -6.58%.

For the molecule `COc1ccc(-c2c(C)nn3c(N4CCC(C(=O)NCCC(C)C)CC4)cc(C)nc23)cc1OC`, the “activation” value is -9.96%.

As for `Cc1ccc(-c2nc3ccccn3c2Nc2c(C)cccc2C)o1`, the “activation” value is -10.6%.

For `Oc1ccc(-c2nc3ccc(Cl)cn3c2Nc2ccc3c(c2)OCO3)cc1`, the “activation” value is -17%.

`COc1ccc(C)cc1NC(=O)CCc1c(C)nn(-c2ccc(N3CCOCC3)nn2)c1C`: the “activation” value is -3.44%.

Regarding `CCCn1c2ccccc2c2cnn(CC(=O)N(C)c3ccccc3CC)c(=O)c21`, the “activation” value is 0.489%.

As for `CN1C(=O)c2ccccc2Sc2ccc(NC(=O)Cc3ccc(Cl)cc3)cc21`, the “activation” value was -9.11%.

On to `CCc1nnc(SCC(=O)Nc2cc(OC)ccc2OC)nc1CC`, for which the “activation” value was -10.7%.

For `COc1cccc(CN2CCc3nc(SCC(=O)Nc4ccccc4)[nH]c(=O)c3C2)c1`, the “activation” value was -3.87%.

Consider `Cc1cc(C)c(-c2n[nH]c3c2C(c2ccccc2F)N(CCO)C3=O)c(O)c1` (stereo unspecified), for which the “activation” value is -9.56%.

Turning to `COc1cc(Cl)c(NC(=O)C(NS(=O)(=O)c2cccs2)C(C)C)c(OC)c1` (stereo unspecified), the “activation” value was -11.2%.

Regarding `Cc1ccccc1OCC(=O)Nc1c(C(=O)Nc2ccccc2F)oc2ccccc12`, the “activation” value is -15.2%.

Turning to `C=Cc1ccc(Cn2c(C(=O)OC)cc3sc(C)cc32)cc1`, the “activation” value was -7.18%.

As for `Cc1ccc(Cc2nc3ccccc3nc2SCC(=O)Nc2cccc(C(F)(F)F)c2)cc1`, the “activation” value was -14.6%.

For the molecule `Cc1ccccc1-c1nc(CS(=O)(=O)CC(=O)Nc2cc(Cl)cc(Cl)c2)c(C)o1`, the “activation” value is -3.85%.

As for `CCCSc1nc2sc3c(c2c(=O)n1-c1cccc(Br)c1)CC(C)(C)OC3`, the “activation” value is -5.57%.

Consider `Cc1ccc(OCCn2c(CNc3ccccc3C)nc3ccccc32)cc1`, for which the “activation” value is -7.23%.

With `COc1ccc(S(=O)(=O)NCc2cccn2Cc2cccc(C)c2)cc1Cl`, the “activation” value was -40.9%.

Turning to `Cn1c(=O)c2c(nc(Oc3ccc(C#N)cc3)n2Cc2ccc(Cl)cc2Cl)n(C)c1=O`, the “activation” value was -1.55%.

Consider `O=C(NC1CCN(Cc2ccccc2)CC1)c1ccc(Cn2c(=O)c3ccccc3n(Cc3cccc(F)c3)c2=O)cc1`, for which the “activation” value is -3.67%.

On to `O=C(NC1CC(=O)N(c2ccc(F)cc2)C1)c1ccc(S(=O)(=O)N2CCCC2)cc1` (stereo unspecified), for which the “activation” value was -10.8%.

Turning to `O=C(NCCCO)c1nn(-c2ccc(Cl)cc2)nc1CO`, the “activation” value is -10.5%.

Take `Cc1noc2ncnc(NCc3ccccc3Cl)c12`: the “activation” value is -36.2%.

As for `CCc1cccc(C)c1NS(=O)(=O)c1c(C)nc2sccn2c1=O`, the “activation” value was -9.4%.

As to `CCn1c2c(c(=O)n3ncc(C(=O)N4CCN(c5ccccc5)CC4)c13)CN(Cc1ccc(OC)cc1)CC2`, the “activation” value was -22.7%.

`COc1cccc(-c2cc(C(=O)Nc3ccc(C)cc3)[nH]n2)c1`: the “activation” value is -17.3%.

Take `Cc1ccc(-n2c(SCC(=O)c3ccccc3)nc3c([nH]c4ccccc43)c2=O)cc1`: the “activation” value was 3.45%.

For `COc1cc(CN(CC2CCCO2)C(=O)c2ccccc2F)cc(OC)c1OC` (stereo unspecified), the “activation” value is -1.53%.

For the molecule `COc1ccc(CCNC(=O)c2cc3cccc4c3n2CC(C)S4)c(OC)c1OC` (stereo unspecified), the “activation” value is -2.07%.

Turning to `COc1ccc(CCNC(=O)Cn2c(=O)n(-c3ccccc3)c(=O)c3c(C)c(C)sc32)cc1OC`, the “activation” value is -4.98%.

In the case of `Cc1ccc(S(=O)(=O)NC2(C(F)(F)F)NC(=O)N(CCc3ccccc3)C2=O)cc1` (stereo unspecified), the “activation” value was -13.9%.

As to `Cc1ccc(C(=O)Nc2ccc(OCc3cc(=O)n4c5c(sc4n3)CCCC5)cc2)cc1`, the “activation” value is -12.7%.

Consider `Cc1cccc(CSc2nc3ccncc3n2CC(=O)N(C)C2CCCCC2)c1`, for which the “activation” value was -18.8%.

`O=C(Nc1nc2c(s1)CCCC2)c1ccccc1F`: the “activation” value was -19%.

For `Cc1cccc(NC(=O)c2nnn(CC(=O)Nc3ccc(C(C)C)cc3)c2N)c1C`, the “activation” value is -16.1%.

Consider `COc1ccc(-n2ccn(CC(=O)Nc3ccc(C)c(C)c3)c(=O)c2=O)cc1OC`, for which the “activation” value was -14.7%.

Turning to `COc1ccc(CNS(=O)(=O)c2ccc(-c3cnc(C4CC4)o3)cc2)cc1`, the “activation” value is -16.4%.

Take `Cc1ccc(N(CC(=O)NCC(C)c2ccccc2)S(=O)(=O)N(C)C)cc1` (stereo unspecified): the “activation” value is 2.28%.

For the molecule `Cc1ccc(C)c(Oc2c(C(F)(F)F)oc3c(CN4CCN(C)CC4)c(O)ccc3c2=O)c1`, the “activation” value is -12.2%.

Regarding `O=[N+]([O-])c1cc(-c2nc(-c3ccccc3)no2)ccc1NCc1ccco1`, the “activation” value is -6.22%.

Consider `O=C(NCc1ccccc1Cl)C1CCN(c2ncnc3c2nc2n3CCCCC2)CC1`, for which the “activation” value was -0.25%.

On to `CCOC(=O)c1c(S(=O)(=O)N2CCC(C(=O)NCc3ccccc3OC)CC2)c(C)n(C)c1C`, for which the “activation” value was -15.9%.

As for `Cc1cc(NC(=O)c2ccc(-c3ccc(Cl)cc3)o2)cc(-c2nc3ncccc3o2)c1O`, the “activation” value was -5.71%.

Regarding `Cc1cccc(Cn2c(SCc3ccc(C(=O)N4CCC(C)CC4)cc3)nc3ccncc32)c1`, the “activation” value was 1.12%.

`Cc1ccccc1CSc1nc(-c2ccccc2)nc2c1Cc1c(CO)cnc(C)c1O2`: the “activation” value is -9.17%.

As for `CCc1cc2c(cc3c(=O)n(CC(=O)NCCc4ccc(OC)c(OC)c4)ncn32)s1`, the “activation” value is -10.5%.

For `Cc1cccc(C(=O)Nc2ccc(S(=O)(=O)N3CCCCC3c3cccnc3)cc2)c1` (stereo unspecified), the “activation” value is 3.79%.

Consider `COc1cccc(NC(=O)Nc2ccc3c(c2)N(C)C(=O)c2ccccc2S3)c1`, for which the “activation” value is -12.1%.

For the molecule `Cc1ccccc1NC(=O)CN1C(=O)C(C)(C)c2ccccc21`, the “activation” value is -12%.

As for `Cc1nn(C(C)C(=O)Nc2ccc(C(C)C)cc2)c(=O)c2c1sc1ccccc12` (stereo unspecified), the “activation” value is -10.5%.

For `CCN(CC)c1ccc(NC(=O)Cn2nc3c(cc2=O)CCCC3)c(C)c1`, the “activation” value is -1.81%.

In the case of `Cc1cccn2c(=O)c(C(=O)NC(C)c3ccccc3)cnc12` (stereo unspecified), the “activation” value was -3.71%.

`Cc1cc(NS(=O)(=O)c2ccc3oc(=O)c4ncn(C)c4c3c2)ccc1Br`: the “activation” value was -7.99%.

Regarding `CCCc1nn2c(=O)cc(COC(=O)c3ccc(NC(=O)C(C)Oc4ccccc4)cc3)nc2s1` (stereo unspecified), the “activation” value was -6.74%.

With `Cc1cccc(Cn2c(=O)n(CCC(=O)NCCc3ccc(Cl)cc3)c(=O)c3sccc32)c1`, the “activation” value is -0.804%.

Consider `CCc1nc2ccc(C(=O)N3CCN(c4cc(Cl)ccc4C)CC3)cc2nc1CC`, for which the “activation” value is -15.1%.

As to `CCc1cc2c(cc3c(=O)n(CC(=O)N4CCN(c5cc(Cl)ccc5C)CC4)nc(CC)n32)s1`, the “activation” value is -11.4%.

`CN1CCN(C(CNC(=O)c2ccccc2F)c2ccc3c(c2)OCO3)CC1` (stereo unspecified): the “activation” value is -6.11%.

Turning to `Brc1ccc2c(c1)NC(c1cccnc1)=NC(c1ccccc1)=N2`, the “activation” value is -18%.

Turning to `O=C(CSc1nc(Nc2ccc(F)c(F)c2)c2ccccc2n1)c1ccc(Cl)cc1`, the “activation” value was -5.29%.

Consider `CCOCCCn1c(SCC(=O)Nc2ccc(CC)cc2)nc2ccccc2c1=O`, for which the “activation” value was -12.9%.

Take `Cn1nnc2c(N3CCN(c4ccccc4)CC3)ncnc21`: the “activation” value was -18.9%.

Regarding `CCOc1cc(C(=O)Nc2nnc3n2CCS3)cc(OCC)c1OCC`, the “activation” value is -19.3%.

Regarding `Cc1ccc(NC(=O)c2ccc(CN3CC(=O)N4CCCCC4C3=O)cc2)c(Cl)c1` (stereo unspecified), the “activation” value was -34.4%.

Regarding `Cc1cccc(OCCSc2nc3ccccc3n2CC(=O)N2CCCCC2)c1C`, the “activation” value is -30.3%.

With `COc1ccc(CC(=O)Nc2nnc3n2CCS3)cc1OC`, the “activation” value was 14.6%.

As for `Cc1ccc(C)c(CN2C(=O)c3ccccc3S(=O)c3ccc(C(=O)N4CCOCC4)cc32)c1` (stereo unspecified), the “activation” value is 4.19%.

`COc1ccc(CNC(=O)c2ccc3c(O)c(S(=O)(=O)c4ccccc4)c(=O)[nH]c3c2)cc1`: the “activation” value is -15.3%.

Regarding `CC1CCCN(c2cc3c(cc2F)c(=O)c(S(=O)(=O)c2cccc(Cl)c2)cn3Cc2ccccc2)C1` (stereo unspecified), the “activation” value is -16.9%.

`O=C(Nc1ccc(S(=O)(=O)N2CCC(c3nc4ccccc4s3)CC2)cc1)c1ccccc1F`: the “activation” value was -7.74%.

With `O=C(O)c1ccc2c(c1)N(Cc1ccc(F)cc1)C(=O)c1ccccc1S2=O` (stereo unspecified), the “activation” value was -9.29%.

Take `CCc1ccc(N2C(=O)CN(S(=O)(=O)CC)CC2(C)C(=O)NC2CCCCC2)cc1` (stereo unspecified): the “activation” value was 0.64%.

Turning to `Oc1c(C(c2ccccc2Cl)N2CCOCC2)sc2nc(-c3ccco3)nn12` (stereo unspecified), the “activation” value is -10.8%.
